About 79,000 compounds went through this panel and 15% of them were active in at least one assay; those are over-represented in the sample as a whole. Values without a mark were called inactive. Active and inactive are the calls of the source. No stated cut-off is given here; in the data, active means growth inhibition above about 70%; inactive means the rest.
Assay: NCI Yeast Anticancer Drug Screen. Data for the rad50 strain (AID 155);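 further: 0% = growth of vehicle-only cultures of the same strain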
Details: S. cerevisiae rad50 strain growth inhibition; at 5.0 µM (retest, dose inferred, filed as 0.5); hits give high values
Procedure, shortened: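 Relative growth inhibition (compound vs vehicle) was measured in yeast with a defined repair-gene alteration.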

Compound	growth inhibition
Clc1cc2n[nH]nc2c(Cl)c1Cl	-6%
NSc1ccc(N)s1	-1%
O=C1C2=C(CCCC2)C(=O)C(Cl)C1Cl (stereo not drawn)	36%
O=C(COc1ccc2ccccc2c1)NC1c2ccccc2Oc2ccccc21	77% (active)
COc1ccc(-c2cc(-c3ccco3)c(C#N)c(=S)n2C2OC(CO)C(O)C(O)C2O)cc1 (stereo not drawn)	-8%
Clc1cccc(Cl)c1C(Nc1nncs1)Nc1nncs1	0%
COC([C@@H](OC(=O)c1ccccc1)[C@H](OC(=O)c1ccccc1)C(O)COC(=O)c1ccccc1)n1cc(C)c(=O)[nH]c1=O (stereo partly drawn)	-8%
C1=C(c2c(-c3ccccc3)[nH]c3ccccc23)Cc2ccccc21	3%
CC12C(=O)OC(=O)C1C1c3ccccc3C2c2ccccc21 (stereo not drawn)	71% (active)
O=C(N/C(=C\c1ccc(/C=C(\NC(=O)c2ccccc2)c2nc3ccccc3s2)cc1)c1nc2ccccc2s1)c1ccccc1	57%
COS(=O)c1cc(Cl)cc(Cl)c1OC(=O)CSSCC(=O)Oc1c(Cl)cc(Cl)cc1S(=O)OC (stereo not drawn)	87% (active)
COc1cc2c3c(c4ccc(OC)c(OC)c4c2cc1OC)CN1CCC[C@@H]1C3	11%
N#CSC#CCCC#CSC#N	52%
Nc1nc(-c2ccc(Cl)cc2)c(N=Nc2ccc(Br)cc2)s1	1%
CC(=O)C(C(C)=O)C1C=CC=CC=C1	-149%
CCCCN(C(=O)c1ccccc1)C1CCC(=O)c2[nH]c3ccccc3c21 (stereo not drawn)	-3%
S=C(Nc1ccc(Cl)c(Cl)c1)N1c2ccccc2-n2cccc2C1c1cccnc1 (stereo not drawn)	49%
O=C1CCC(Cc2ccc(C(F)(F)F)cc2)C(=O)N1 (stereo not drawn)	-3%
Oc1cc(O)c2c(c1)OC(c1ccc(O)c(O)c1)C(OC1(c3cc(O)c(O)c(O)c3)Oc3cc(O)cc(O)c3C(O)C1O)C2 (stereo not drawn)	-4%
Cc1cccc(N=Nc2ccc(O)cc2)c1	-152%

Compound	growth inhibition
Cc1c2c(c(C)c3c4c(oc13)CCCC4)C=NCC2	-4%
CCOC(=O)C(=CCC1NCCc2c1[nH]c1ccccc21)C(=O)OCC (stereo not drawn)	23%
CCOC(=O)C1=C(c2ccccc2)SC(c2ccccc2)N(C(C)C)C1=O (stereo not drawn)	8%
CN(C)CCCNc1cc(/C=C/c2ccc([N+](=O)[O-])cc2)nc2ccccc12	-6%
CC(CN(C)C)C(=O)c1cn(C)c2ccccc12 (stereo not drawn)	1%
Nc1ccccc1/C=C/c1c[nH]c2ccccc12	11%
Cc1c(CNc2ccc(Cl)c(Cl)c2Cl)cnc2nc(N)nc(N)c12	40%
O=C(c1cccs1)N(C(=S)N1CCN(c2ccccn2)CC1)c1ccccc1	10%
COc1ccccc1/C=C1\NC(=S)N(/C=C2\C(=O)Oc3ccccc3C2=O)C1=O	8%
Cc1cc(O)c(C)c(C)c1N=Nc1ccccc1	-157%
O=S1CCS(=O)C1c1ccccc1 (stereo not drawn)	-1%
Cc1ccc2nc(-c3ccc(N)cc3)sc2c1	9%
CC1OC(OC2C(Oc3c(-c4ccc(O)c(O)c4O)oc4cc(O)ccc4c3=O)OC(CO)C(O)C2O)C(O)C(O)C1O (stereo not drawn)	-4%
O=C(OCc1ccccc1CN1CCOCC1)c1cccc(Br)c1	2%
C=CCOCC(C)OC(=O)C(C)C (stereo not drawn)	-162%
CC(C)(C)OC(=O)N[C@H]1CC2(C=C(Cl)C(=O)C(Cl)=C2)OC1=O	32%
CC(Nc1ccc(Cl)c(Cl)c1)c1ccncc1 (stereo not drawn)	1%
COc1ccccc1/C=C(\NC(=O)c1ccccc1)c1nc2ccccc2[nH]1	42%
CCCCCCC(O)(CCCCCC)CCCCCC	-1%

Same assay, conditions: S. cerevisiae rad50 strain growth inhibition; at 50.0 µM (retest, dose inferred, filed as 5.0); hits give high values

Compound	growth inhibition
Clc1cc2n[nH]nc2c(Cl)c1Cl	63%
NSc1ccc(N)s1	11%
O=C1C2=C(CCCC2)C(=O)C(Cl)C1Cl (stereo not drawn)	98% (active)
O=C(COc1ccc2ccccc2c1)NC1c2ccccc2Oc2ccccc21	93% (active)
COc1ccc(-c2cc(-c3ccco3)c(C#N)c(=S)n2C2OC(CO)C(O)C(O)C2O)cc1 (stereo not drawn)	1%
Clc1cccc(Cl)c1C(Nc1nncs1)Nc1nncs1	85% (active)
COC([C@@H](OC(=O)c1ccccc1)[C@H](OC(=O)c1ccccc1)C(O)COC(=O)c1ccccc1)n1cc(C)c(=O)[nH]c1=O (stereo partly drawn)	26%
C1=C(c2c(-c3ccccc3)[nH]c3ccccc23)Cc2ccccc21	93% (active)
CC12C(=O)OC(=O)C1C1c3ccccc3C2c2ccccc21 (stereo not drawn)	99% (active)
O=C(N/C(=C\c1ccc(/C=C(\NC(=O)c2ccccc2)c2nc3ccccc3s2)cc1)c1nc2ccccc2s1)c1ccccc1	57%
COS(=O)c1cc(Cl)cc(Cl)c1OC(=O)CSSCC(=O)Oc1c(Cl)cc(Cl)cc1S(=O)OC (stereo not drawn)	99% (active)
COc1cc2c3c(c4ccc(OC)c(OC)c4c2cc1OC)CN1CCC[C@@H]1C3	95% (active)
N#CSC#CCCC#CSC#N	57%
Nc1nc(-c2ccc(Cl)cc2)c(N=Nc2ccc(Br)cc2)s1	93% (active)
CC(=O)C(C(C)=O)C1C=CC=CC=C1	93% (active)
CCCCN(C(=O)c1ccccc1)C1CCC(=O)c2[nH]c3ccccc3c21 (stereo not drawn)	1%
S=C(Nc1ccc(Cl)c(Cl)c1)N1c2ccccc2-n2cccc2C1c1cccnc1 (stereo not drawn)	99% (active)
O=C1CCC(Cc2ccc(C(F)(F)F)cc2)C(=O)N1 (stereo not drawn)	7%
Oc1cc(O)c2c(c1)OC(c1ccc(O)c(O)c1)C(OC1(c3cc(O)c(O)c(O)c3)Oc3cc(O)cc(O)c3C(O)C1O)C2 (stereo not drawn)	17%
Cc1cccc(N=Nc2ccc(O)cc2)c1	98% (active)

Compound	growth inhibition
Cc1c2c(c(C)c3c4c(oc13)CCCC4)C=NCC2	49%
CCOC(=O)C(=CCC1NCCc2c1[nH]c1ccccc21)C(=O)OCC (stereo not drawn)	93% (active)
CCOC(=O)C1=C(c2ccccc2)SC(c2ccccc2)N(C(C)C)C1=O (stereo not drawn)	67%
CN(C)CCCNc1cc(/C=C/c2ccc([N+](=O)[O-])cc2)nc2ccccc12	70% (active)
CC(CN(C)C)C(=O)c1cn(C)c2ccccc12 (stereo not drawn)	3%
Nc1ccccc1/C=C/c1c[nH]c2ccccc12	97% (active)
Cc1c(CNc2ccc(Cl)c(Cl)c2Cl)cnc2nc(N)nc(N)c12	86% (active)
O=C(c1cccs1)N(C(=S)N1CCN(c2ccccn2)CC1)c1ccccc1	16%
COc1ccccc1/C=C1\NC(=S)N(/C=C2\C(=O)Oc3ccccc3C2=O)C1=O	32%
Cc1cc(O)c(C)c(C)c1N=Nc1ccccc1	-58%
O=S1CCS(=O)C1c1ccccc1 (stereo not drawn)	28%
Cc1ccc2nc(-c3ccc(N)cc3)sc2c1	42%
CC1OC(OC2C(Oc3c(-c4ccc(O)c(O)c4O)oc4cc(O)ccc4c3=O)OC(CO)C(O)C2O)C(O)C(O)C1O (stereo not drawn)	-8%
O=C(OCc1ccccc1CN1CCOCC1)c1cccc(Br)c1	32%
C=CCOCC(C)OC(=O)C(C)C (stereo not drawn)	-158%
CC(C)(C)OC(=O)N[C@H]1CC2(C=C(Cl)C(=O)C(Cl)=C2)OC1=O	70% (active)
CC(Nc1ccc(Cl)c(Cl)c1)c1ccncc1 (stereo not drawn)	98% (active)
COc1ccccc1/C=C(\NC(=O)c1ccccc1)c1nc2ccccc2[nH]1	96% (active)
CCCCCCC(O)(CCCCCC)CCCCCC	-34%

Reference: PubChem BioAssay (NCI)
